Cav32 inh: human Cav3.2 channel inhibition, primary screen; B-score at 10 µM; 4% of 100,000 active; Cav3.2-expressing cells, Fluo-4 calcium fluorescence FDSS; active compounds read low; O95180; AID 449739;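 active = single-dose well whose peak fluorescence ratio is a statistical outlier from its plate by either plate-standardised score or position-corrected B-score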
PostGolgi ctrl: yeast control strain growth, post-Golgi counter-screen; efflux-deficient yeast background strain, growth absorbance A615, 16 h; inhibition, % at 10 µM; 5% of 98,000 active; AID 738
hDAT+cocaine: human DAT dopamine uptake with cocaine, either direction; LLC-PK1 hDAT cells, [14C]-dopamine uptake with cocaine IC80; actives deviate in either direction; B-score at 10 µM; AID 449768; Q01959; 1.3% of 110,000 active;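 active = Z score or B-score, a plate-position-corrected score, falls beyond the plate's 99.7% confidence bounds, in either direction; inactive = both scores lie inside the 99.7% bounds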;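 also: scored against the spread of the other compound wells on the same plate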
PostGolgi yeast: growth inhibition of a yeast mutant, post-Golgi transport screen. post-Golgi transport phenotypic cell assay. inhibition, % at 10 µM. 0.9% of 98,000 active;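 also: yeast cells grown in 1536-well plates; yeast grown about 18 h at 30C before absorbance read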
PLAP activator: human PLAP activation; activation fold at 20 µM; AID 696; 1.2% of 96,000 active; purified PLAP enzyme, luminescent substrate read-out; active compounds read high; P05187; in the data active = activation fold above about 2
Starred values were filed as active, the others as inactive; nt = not tested or not shown. Only some compounds are listed: those with a hit (about 9.6% of all), similar ones and a draw of the others. Rule as the data show it, unless noted: active = inhibition above about 30%; inactive = the rest.

SMILES	Cav32 inh	PostGolgi ctrl	hDAT+cocaine	PostGolgi yeast	PLAP activator
COc1ccc2oc(=O)c(C(C)=O)cc2c1	-0.025	-0.6	0.471	8.8	0.8
CCOC(=O)N1CCN(c2ccc3nnnn3n2)CC1	-0.173	5.9	0.259	-3.1	0.9
Cc1ccc(OCC(=O)Nc2nnn(C)n2)c(C)c1	0.318	-9.0	-2.56*	9.3	1
O=C(O)CC(CNS(=O)(=O)c1ccccc1)c1ccccc1 (stereo not given)	-1.22	-6.3	-0.162	0.9	1.1
O=Cc1cc2ccccc2nc1SCc1ccc(Cl)c(Cl)c1	-1.51	38.0*	-0.615	-5.1	1.1
COc1cc(C(=O)Nc2cnc(NC(=O)C(C)C)cc2C)cc(OC)c1OC	-0.155	6.9	0.0279	-8.0	nt
c1ccc(CSc2nnc(-c3cccs3)n2Cc2ccco2)cc1	-3.62	nt	0.531	nt	nt
COc1ccc(CN2C(=O)c3ccccc3C(/C=N\OCc3ccc(C)cc3)C2=O)cc1 (stereo not given)	0.419	3.6	0.0253	-4.4	1.4
C=CCn1c(SCc2nc3ccccc3nc2C)nnc1-c1ccoc1C	-0.499	7.5	0.608	-5.6	1.2
Cc1ccccc1[C@@H]1C(C#N)=C(N)S[C@H]1C(=O)c1ccccc1	-2.07	21.3	-0.0298	5.0	0.7
Cc1ccnc(NS(=O)(=O)c2ccc(N)cc2)n1	-1.27	18.6	0.13	-1.1	0.9
Cc1cccc(C)c1NC(=O)/C(=C/c1ccco1)c1ccccc1	-8.61*	16.2	0.706	-4.7	1.1
O=C(c1ccc(Cl)c(Cl)c1)c1cc(-c2ccccn2)c(N2CCOCC2)s1	0.874	56.1*	0.812	-2.5	1.1
CCC1(C)Cc2ccccc2-c2nc(NCCO)n(-c3ccc(C)cc3)c(=O)c21 (stereo not given)	-3.31	35.0*	0.73	1.4	1.6
NC(=S)N/N=C\c1ccc(-c2cccc(Cl)c2Cl)o1	0.941	48.5*	0.182	8.6	1
Cc1onc(-c2ccccc2Cl)c1C(=O)Nc1sc2c(c1C#N)CCC2	-5.39*	30.1*	-0.697	-10.3	1.3
CC(=O)NC(NC(=S)Nc1ccc(N=Nc2ccccc2C)cc1C)C(Cl)(Cl)Cl (stereo not given)	0.0363	9.2	0.0163	-2.2	0.9
O=C(Nc1ccccc1)OCc1cc(-c2ccccc2Cl)on1	nt	33.2*	nt	1.9	1.1
Cc1cc(C)c(S(=O)(=O)N2CCCCC2)cc1N(C)S(=O)(=O)c1ccc(Cl)cc1	-4.04	21.6	0.0998	5.5	1.3
COc1cccc(NS(=O)(=O)c2cc(C)sc2C)c1	-3.34	17.9	2.64*	-0.8	nt
NC(=O)c1cc(-c2ccccc2)nc(N2CCCCCC2)n1	0.942	36.9*	0.237	17.9	1
COC(=O)c1c[nH]n2c(=O)cc(CCl)nc12	-0.00273	8.0	-0.596	13.4	1.4
CCOC(=O)c1cc2sccc2n1CC(=O)N1CCCc2ccccc21	-3.85*	23.6	0.646	11.7	0.9
CCOc1ccc2[nH]c(=O)c(C(c3nnnn3C3CCCCC3)N3CCN(CC)CC3)cc2c1 (stereo not given)	-1.32	14.8	0.399	14.9	1.5
CC1(C)CC(NC(=O)CCC2CCCC2)CC(C)(C)N1	0.3	39.8*	-1.1	-8.3	0.7
SMILES	Cav32 inh	PostGolgi ctrl	hDAT+cocaine	PostGolgi yeast	PLAP activator
CCOC(=O)NC(=O)COC(=O)Cc1cc(OC)c(OC)c(OC)c1	-0.0466	6.9	-0.0915	-1.6	1.1
CCc1ccc(NC(=O)CSc2nc3n[nH]c(C)c3c(=N)n2-c2cccc(OC)c2)cc1	-3.34	nt	1.68	nt	nt
CCOC(=O)c1c(C)n(C)c2ccc(OCC(O)CN3CCC(C)CC3)cc12 (stereo not given)	-5.29*	5.2	0.267	-6.0	1.7
CCOC(=O)c1c(C)n(C)c2ccc(OCC(O)CN3CCCCCC3)cc12 (stereo not given)	1.44	2.6	1.51	18.3	1.7
Cc1ccc(C2CC(C(F)(F)F)n3ncc(C(N)=O)c3N2)cc1 (stereo not given)	-0.0441	6.4	-1.04	-3.8	1
CCCCCCNc1nc(NCc2ccco2)nc(OCC)n1	-7.2*	19.5	-0.114	-6.6	1.1
Cc1cc(C)c(C)c(S(=O)(=O)NCC(=O)Nc2sc3c(c2C(N)=O)CCCC3)c1C	-0.00181	4.3	0.117	20.1	1.3
Cc1ccc(C(=O)OCC(=O)NCc2ccco2)cc1	nt	-7.3	-0.00115	-9.0	1.1
CSc1n[nH]c(-c2sccc2OCc2ccc(C)cc2)n1	-3.74*	8.6	2.84	-0.7	1

Source: PubChem BioAssay (several laboratories)
